# Screening data as filed in PubChem BioAssay.
# PfHsp90 set2: growth inhibition of yeast expressing Plasmodium Hsp90 | S. cerevisiae expressing PfHsp90, BacTiter-Glo ATP, 48 h; yeast lacking PDR1 and PDR3 efflux regulators | inhibition, % at 9.4 µM | 0.32% of 310,000 active | AID 504621;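 active = every replicate shows inhibition above about 80%, whatever the replicate mean, limit read from the data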;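 note: 0% = DMSO neutral controls and 100% = 20 µM radicicol positive controls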
# tim23-1 inh: inhibits growth of tim23-1 mutant yeast; S. cerevisiae tim23-1 growth, BacTiter-Glo luminescence, 24 h; 1.3% of 330,000 active; inhibition, % at 20 µM;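 active = growth inhibition of the mutant yeast at or above 50%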;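 note: temperature-sensitive mutant grown at 25 °C; plate controls were DMSO-treated mutant yeast for no effect and medium wells lacking yeast for full effect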
# TIM10 inh: growth inhibitors of TIM10 yeast strain | S. cerevisiae TIM10 strain growth, BacTiter-Glo luminescence, 24 h | inhibition, % at 10 µM | 1.4% of 330,000 active;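 active = inhibition of 40% or more at the single tested concentration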;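 note: wild-type TIM10 isogenic control strain grown at permissive 25 °C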
# Rce1 inhib: blocks yeast Ras-converting enzyme; yeast membranes, quenched prenylated peptide cleavage fluorescence; calls only; 0.27% of 290,000 active; AID 2563;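 active = fall in fluorescence gain of 50% or more versus controls, with final raw signal at or below 3038400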;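 note: plate controls were neutral control wells for no effect and wells lacking membranes for full effect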
# Target sequence (Q03530 whole entry, looked up): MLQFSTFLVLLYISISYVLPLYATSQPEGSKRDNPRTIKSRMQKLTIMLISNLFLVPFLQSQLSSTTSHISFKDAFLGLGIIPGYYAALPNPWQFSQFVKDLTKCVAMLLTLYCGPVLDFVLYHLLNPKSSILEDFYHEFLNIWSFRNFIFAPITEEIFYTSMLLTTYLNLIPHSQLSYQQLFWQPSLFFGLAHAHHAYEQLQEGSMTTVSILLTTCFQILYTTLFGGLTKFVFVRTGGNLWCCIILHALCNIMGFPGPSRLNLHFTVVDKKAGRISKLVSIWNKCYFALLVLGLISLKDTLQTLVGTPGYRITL
# tim10-1 inh: tim10-1 yeast growth inhibition; 2.2% of 330,000 active; S. cerevisiae tim10-1 ts strain growth, BacTiter-Glo, 24 h; inhibition, % at 20 µM; AID 463190;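 active = inhibition of at least 40%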;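 note: mutant grown at 25 °C; 0% = DMSO wells with yeast and 100% = wells holding no yeast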
# tim10-1 conf: confirmation of tim10-1 mutant yeast growth inhibitors | inhibition, % at 20 µM | shares compounds with tim10-1 inh | 56% of 7,400 active | S. cerevisiae tim10-1 ts strain growth, BacTiter-Glo, 24 h;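 active = inhibition of yeast growth at or above a set limit in either of two repeat tests at 20 µM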;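 note: tim10-1 mutant grown at permissive 25 °C to find synthetic lethal compounds; 0% = DMSO yeast wells and 100% = medium wells without yeast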
# tim10 confirm: confirmation of TIM10 yeast growth inhibitors | inhibition, % at 10 µM | AID 463215 | shares compounds with TIM10 inh | S. cerevisiae tim10 strain growth, BacTiter-Glo luminescence, 24 h | 63% of 4,600 active;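 active = inhibition of yeast growth at or above a set limit in either of two replicates at 10 µM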;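 note: this counterscreen used the strain with wild-type TIM10; 0% = yeast with DMSO and 100% = medium wells lacking yeast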
# tim23-1 confirm: confirmation of tim23-1 mutant yeast growth inhibitors. 83% of 4,400 active. AID 463218. shares compounds with tim23-1 inh. inhibition, % at 20 µM. S. cerevisiae tim23-1 growth, BacTiter-Glo luminescence, 24 h;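 active = inhibition above about 39% in either of two replicate wells at 20 µM, limit read from the data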;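 note: temperature-sensitive tim23-1 mutant grown at 25 °C; 0% = DMSO wells with yeast and 100% = medium wells without yeast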
# Numbers without * were called inactive; i = inactive; x = no result shown. In the library only some 3.7% were active in any assay of this set; here they are far more common.
SMILES,PfHsp90 set2,tim23-1 inh,TIM10 inh,Rce1 inhib,tim10-1 inh,tim10-1 conf,tim23-1 confirm,others
N#CC(c1ccc(Cl)cc1)c1ccc2c(C(F)(F)F)cc(C(F)(F)F)nc2n1 (configuration not stated),-12,62*,64*,i,71*,49*,60*,tim10 confirm=54*
Nc1nc(SCC(=O)NC2CCCCC2)n[nH]1,7,5,-6,i,-5,x,x,
Cn1ncc2c(O/N=C(\N)c3ccc(C(F)(F)F)cc3)ncnc21,-3,79*,74*,i,52*,25,52*,tim10 confirm=85*
Clc1ccc(CSc2nncn2-c2ccc3c(c2)OCCO3)cc1,22,52*,22,i,41*,33*,47*,
COc1ccc(C(=O)ON=C2CCN(c3ccc([N+](=O)[O-])cc3)CC2)cc1,-29,54*,64*,i,58*,48*,71*,tim10 confirm=65*
CN1C(=O)/C(=C\c2cc(N=Nc3ccccc3)ccc2O)SC1=S,25,62*,40,i,42*,24,67*,
Cc1ccc(Nc2nc(N)c3ccccc3n2)cc1Cl,26,44,25,i,5,x,x,
CC(=O)c1ccc(OC(=O)C2CSC3(C)CCC(=O)N23)cc1 (configuration not stated),-5,-7,6,x,10,x,x,
CSc1n[nH]c2nc3c(c(=O)n12)C1(CCCC1)Cc1ccccc1-3,14,53*,39,i,48*,51*,55*,
Cc1cc(C)nc(NS(=O)(=O)c2ccc(NC(=O)CCC3COc4ccccc4O3)cc2)n1 (configuration not stated),2,18,8,i,8,x,x,
O=Cc1cn(-c2ccccc2)nc1-c1ccc2c(c1)OCCO2,26,72*,47*,x,53*,59*,78*,tim10 confirm=62*
COc1ccc2c(c1)CCc1c(C(=O)Nc3cc(C)n(Cc4ccc(Cl)cc4)n3)noc1-2,-59,-4,0,i,8,x,x,
Cc1ccc(/C=C2\SC(=S)N(CC(=O)Nc3cccnc3)C2=O)cc1,3,-17,-38,i,1,x,x,
CC(NC(=O)c1ccc([N+](=O)[O-])o1)C1CC2CCC1C2 (configuration not stated),-5,62*,63*,x,75*,79*,48*,tim10 confirm=68*
COCCn1nnnc1SCC(=O)Nc1ccc2c(c1)OCO2,-33,-3,-9,i,-9,x,x,
O=C1CCc2ccc(NC(=O)C3CC3)cc2N1,28,-5,-29,i,16,x,x,
O=C(Nc1ccc(Cc2ccncc2)cc1)c1ccc([N+](=O)[O-])o1,-19,71*,45*,i,67*,59*,58*,tim10 confirm=43*
COc1ccccc1C(=O)NCC(=O)NCCCN1CCOCC1,x,-3,-1,x,0,x,x,
COc1ccc(NC(=O)CCCCCn2nnc3ccccc3c2=O)cc1OC,-15,12,-4,i,19,x,x,
CCOC(=O)c1c(C)[nH]c(C)c1C(=O)CN1C(=O)NC(CC(C)C)C1=O (configuration not stated),8,4,4,i,8,x,x,
O=[N+]([O-])c1ccc(CN2CCN(c3ccc(Cl)cc3)CC2)o1,-1,25,19,x,-22,x,x,
N#C/C(=C\c1cccnc1)C(=O)NC1CCCCC1,13,70*,65*,i,58*,41*,70*,tim10 confirm=-18
CCCN(CC1CC1)C(=S)NC(=O)c1cc(Br)ccc1Cl,-22,57*,52*,x,60*,37*,52*,tim10 confirm=51*
CC(=O)N1c2c(cc(Br)cc2S(=O)(=O)NCc2cccnc2)CC1C (configuration not stated),15,14,7,i,30,x,x,
CNCc1ccccc1Sc1cc(O)ccc1O,-3,60*,36,x,51*,47*,56*,
SMILES,PfHsp90 set2,tim23-1 inh,TIM10 inh,Rce1 inhib,tim10-1 inh,tim10-1 conf,tim23-1 confirm,others
O=C(Nc1ccc(Oc2ccc(Cl)cc2)c(Cl)c1)c1cc(I)cc(I)c1O,-6,59*,31,i,54*,52*,60*,
Cc1ccc(Oc2nc3c(c(=O)n(C)c(=O)n3C)n2C)cc1C,-20,17,-3,i,8,x,x,
Brc1ccc(-c2cn3cccnc3n2)cc1,17,39,33,x,5,x,x,
CN(C)S(=O)(=O)c1cccc(NC(=S)Nc2cc(Cl)cc(Cl)c2)c1,25,52*,60*,i,58*,36*,44*,tim10 confirm=23
CC(=O)c1ccc(S(=O)(=O)Nc2ccc(C(=O)N3CCC3)cc2)cc1,22,5,2,x,0,x,x,
COc1ccccc1N=c1c2c([N+](=O)[O-])cc([N+](=O)[O-])cc2n(O)n1-c1ccccc1OC,x,-29,-25,x,-28,x,x,
COc1cc(/C=C/c2cccc[n+]2C)ccc1OCC(=O)Nc1ccccc1C,12,-16,-3,i,4,x,x,
COc1ccccc1N1CCN(C(=O)c2ccc3c(Cl)c4c(nc3c2)CCCC4)CC1,-24,56*,31,i,53*,36*,57*,
O=C(CC1NC(=S)NC1=O)c1ccc(Cl)cc1 (configuration not stated),12,-1,-10,i,-6,x,x,
COc1ccc(C(O)(C2CCCCC2)C(CN2CCOCC2)c2ccccc2)cc1 (configuration not stated),4,34,19,i,36,x,x,
COC(=O)c1ccc(C)c(NC(=S)NCc2ccc(Cl)cc2)c1,-5,-7,-12,i,21,x,x,
Cc1c(NC(=O)c2ccc([N+](=O)[O-])o2)cccc1-c1nc2ncccc2o1,-15,53*,47*,i,49*,48*,64*,tim10 confirm=53*
COc1ccc2c(c1)CC/C2=N\OC(=O)c1ccccc1C,15,70*,73*,i,43*,31,75*,tim10 confirm=87*
COc1ccc(C2(C(=O)c3ccccc3)C(=O)c3ccccc3C2=O)cc1,3,35,10,i,10,x,x,
CCOC(=O)C1CCCN(C(=S)NC(=O)c2cc(Br)ccc2Cl)C1 (configuration not stated),6,55*,37,x,40*,28,44*,
Cc1ccc(S(=O)(=O)/N=C2\C=C(Nc3ccc(O)cc3)C(=O)c3ccccc32)cc1,5,51*,40,x,64*,74*,70*,
CSc1ccccc1NC(=O)CO/N=C(\C)c1cc2ccccc2o1,12,16,25,i,19,x,x,
O=C1c2ccc([N+](=O)[O-])cc2S(=O)(=O)N1Cc1ccccc1,-21,76*,53*,i,72*,69*,86*,tim10 confirm=43*
